Earlier results on 26 compounds are cited in PubChem BioAssay AID977611.

The series is described as follows: PubChem AID 977611. The conditions noted are these: PDB protein-ligand complexes, literature Kd.

Among all 3,900 compounds or so, about 3,900 (100%) were called active. Cut-off not given; nearly all actives show Kd up to about 4200 µM. So high a share suggests a set chosen from earlier hits. This is one part of the list. Where a SMILES comes first, the peptide text is derived from it. Non-standard residues stand in square brackets, D forms with d. Residues, ends and D or L forms follow the SMILES beside them. Orn(CH(NH2)2) = NC(N)NCCC[C@H](N)C(=O)O

For orientation: Kd means a measure of binding affinity in units of concentration. Take `N#Cc1c(O)c2c(-c3ccc(-c4ccccc4O)cc3)c(Cl)sc2[nH]c1=O`: the Kd (protein: 5'-AMP-activated protein kinase catalytic subunit AMPK alpha1-belta1-gamma1, PDB entry 4qfr) is 7.4 nM (active). For the compound `N#Cc1c(O)c2c(-c3ccc(Br)cc3)c(Br)sc2[nH]c1=O`, the Kd (protein: 5'-AMP-activated protein kinase catalytic subunit AMPK alpha1-belta1-gamma1, PDB entry 4qfs) is 900 nM (active). On to `Cc1nc2c(=O)[nH]c(=O)[nH]c2n(C[C@H](O)[C@H](O)[C@H](O)CO)c1=O`, for which, for the setting “protein: Major histocompatibility complex class I-related gene protein, PDB entry 4l4v”, the Kd is 1650 nM (active).

Consider `CCNc1cc2c(cc1C)C(c1ccccc1C(=O)OCC)c1cc(C)c(NCC)cc1O2`, for which, for the setting “protein: Putative regulatory protein, PDB entry 3vvz”, the equilibrium dissociation constant (Kd) is 26400 nM (active). Consider `C[C@@H](O)CN1CC2=C(C1)c1ccccc1Nc1ccccc12`, for which the Kd (protein: Renin, PDB entry 4gj9) was 500000 nM (active). Take `CC[C@H](C)[C@H](NC(=O)CNC(=O)[C@@H](N)CCC(N)=O)C(=O)N[C@H](C(=O)N[C@@H](CCCCN)C(=O)N1CCC[C@H]1C(=O)N[C@@H](C)C(=O)N[C@H](C(=O)N[C@@H](CCCNC(N)N)C(=O)N[C@@H](CCCNC(N)N)C(=O)N[C@@H](CC(C)C)C(=O)N[C@@H](C)C(=O)N[C@@H](CCCNC(N)N)C(=O)N[C@@H](CCCNC(N)N)C(=O)NCC(=O)O)[C@@H](C)CC)[C@@H](C)O` (H-QGITKPAI[Orn(CH(NH2)2)][Orn(CH(NH2)2)]LA[Orn(CH(NH2)2)][Orn(CH(NH2)2)]G-OH): the Kd (protein: Histone-binding protein RBBP7, PDB entry 3cfs) was 1100 nM (active). On to `CC[C@H](C)[C@H](NC(=O)CNC(=O)[C@H](CCC(N)=O)NC(=O)[C@@H](NC(=O)[C@H](CC(N)=O)NC(=O)[C@@H](N)CC(=O)O)[C@@H](C)CC)C(=O)N[C@H](C(=O)N[C@@H](CCCCN)C(=O)N1CCC[C@H]1C(=O)N[C@@H](C)C(=O)N[C@H](C(=O)N[C@@H](CCCNC(N)N)C(=O)N[C@@H](CCCNC(N)N)C(=O)N[C@@H](CC(C)C)C(=O)N[C@@H](C)C(=O)N[C@@H](CCCNC(N)N)C(=O)N[C@@H](CCCNC(N)N)C(=O)NCC(=O)O)[C@@H](C)CC)[C@@H](C)O` (H-DNIQGITKPAI[Orn(CH(NH2)2)][Orn(CH(NH2)2)]LA[Orn(CH(NH2)2)][Orn(CH(NH2)2)]G-OH), for which, for the setting “protein: Histone-binding protein RBBP7, PDB entry 3cfv”, the Kd is 900 nM (active). In the case of `O[C@@H]1[C@H](O)CO[C@](O)(CO[P+](O)(O)O)[C@H]1O`, under “protein: GLUCOKINASE REGULATORY PROTEIN, PDB entry 4bb9”, the Kd is 1000 nM (active). Consider `O=C(NCCC1C=CCCC1)Nc1ccc2nnsc2c1` (stereo unspecified), for which the dissociation constant (Kd) (protein: Protein arginine N-methyltransferase 3, PDB entry 3smq) was 9500 nM (active). In the case of `OC[C@H]1O[C@@H](Oc2ccc([C@@H](c3ccc(O)c(Cl)c3)c3ccccc3S(O)(O)O)cc2Cl)[C@H](O)[C@@H](O)[C@H]1O`, the Kd (protein: PA-I galactophilic lectin, PDB entry 4lk6) is 6300 nM (active). Take `C/C(=C/C=C/C(C)=C/C(=O)O)Cc1cccc2ccc(C)cc12`: under “protein: Retinoic acid receptor RXR-alpha, PDB entry 4poj”, the equilibrium dissociation constant (Kd) is 8 nM (active). Turning to `NCc1ccc2occc2c1`, under “protein: CATIONIC TRYPSIN, PDB entry 4ab9”, the Kd is 466000 nM (active). Regarding `NC1C=CN([C@@H]2O[C@H](CO)[C@@H](O)[C@H]2O)C(=O)N1` (stereo partly specified), for the setting “protein: Peptidyl-tRNA hydrolase, PDB entry 4jwk”, the Kd was 4.79 nM (active). For `NC1C=CN([C@@H]2O[C@H](CNC(=O)c3c[nH]c4scc[n+]34)[C@@H](O)[C@H]2O)C(=O)N1` (stereo partly specified), under “protein: 2-C-methyl-D-erythritol 2,4-cyclodiphosphate synthase, PDB entry 3q8h”, the Kd was 70000 nM (active). Regarding `O=C(CCN1CCCCC1)N1CCc2[nH]c(=O)c3cc(F)ccc3c2C1`, the Kd (protein: Putative ADP-ribosyltransferase Certhrax, PDB entry 4fxq) was 1700 nM (active). As to `C[C@H]1CCC[C@H](C[C@H]2Cc3cc(O)cc(O)c3C(=O)O2)O1`, the Kd (protein: Lysine--tRNA ligase, PDB entry 4pg3) was 14 nM (active). On to `CC[C@H](C)[C@H](N)C(=O)N[C@@H](CCC(=O)O)C(=O)N[C@@H](CC(C)C)C(=O)N1CCC[C@H]1C(=O)N[C@@H](CCC(=O)O)C(=O)N[C@H](C(=O)N1CCC[C@H]1C(=O)N[C@@H](CO)C(=O)N[C@@H](CCC(=O)O)C(=O)N1CCC[C@H]1C(=O)N[C@@H](CC(C)C)C(=O)N1CCC[C@H]1C(=O)O)C(C)C` (H-IELPEVPSEPLP-OH), for which the Kd (protein: Vacuolar protein sorting-associating protein 4A, PDB entry 2k3w) is 5800 nM (active). For the compound `CC[C@H](C)[C@H](NC(=O)[C@@H](NC(=O)[C@H](CC(C)C)NC(=O)[C@H](C)NC(=O)[C@@H]1CCCN1C(=O)[C@H](CC(C)C)NC(=O)[C@@H](NC(=O)[C@@H]1CCCN1C(=O)[C@H](CCCCN)NC(=O)[C@H](CCCNC(N)N)NC(=O)[C@H](C)N)C(C)C)[C@@H](C)O)C(=O)N[C@@H](C)C(=O)O` (H-A[Orn(CH(NH2)2)]KPVLPALTIA-OH), the Kd (protein: Mitogen-activated protein kinase 1 (R77A, E314A, I255G, C162S mutation), PDB entry 4h3q) is 8000 nM (active). `CC[C@H](C)[C@H](NC(=O)[C@H](CO)NC(=O)[C@@H]1CCCN1C(=O)[C@H](C)N)C(=O)N[C@@H](CC(=O)O)C(=O)N[C@@H](CCCNC(N)N)C(=O)N[C@@H](CO)C(=O)N[C@H](C(=O)N[C@@H](CCCCN)C(=O)N1CCC[C@H]1C(=O)N1CCC[C@H]1C(=O)N[C@@H](CC(C)C)C(=O)O)[C@@H](C)O` (H-APSID[Orn(CH(NH2)2)]STKPPL-OH): the Kd (protein: Grb2-related adaptor protein 2(C-terminal SH3 domain (SH3C) of Mona/Gads, PDB entry 1oeb) is 118 nM (active). Turning to `CC[C@H](C)[C@H](NC(=O)[C@H](CC(C)C)NC(=O)[C@@H]1CCCN1C(=O)[C@@H]1CCCN1C(=O)[C@@H]1CCCN1C(=O)[C@H](CC(N)=O)NC(=O)[C@H](CO)NC(=O)[C@@H](NC(=O)[C@@H](N)[C@@H](C)O)[C@@H](C)CC)C(=O)N[C@@H](CO)C(=O)N[C@@H](CO)C(=O)N[C@@H](C)C(=O)N[C@@H](CCCCN)C(=O)O` (H-TISNPPPLISSAK-OH), the dissociation constant Kd (protein: The MYND domain (NHR4) of ETO, PDB entry 2odd) is 109000 nM (active). As to H-KPAAVVAPI-OH, for the setting “protein: Ubiquitin ligase SIAH1, PDB entry 2a25”, the Kd is 24000 nM (active). Take `CC[C@H](C)[C@H](NC(=O)[C@@H](NC(=O)[C@@H](N)CS)[C@@H](C)CC)C(=O)N[C@@H](CO)C(=O)N[C@@H](C)C(=O)N[C@@H](CCSC)C(=O)N1CCC[C@H]1C(=O)N[C@H](C(=O)N[C@@H](CCCCN)C(=O)N[C@@H](CO)C(=O)N[C@@H](CO)C(=O)N[C@@H](CCCNC(N)N)C(=O)N[C@@H](CCCCN)C(=O)N[C@@H](C)C(=O)N[C@@H](CCCCN)C(=O)N[C@@H](CCCCN)C(=O)N1CCC[C@H]1C(=O)N[C@@H](C)C(=O)N[C@@H](CCC(N)=O)C(=O)O)[C@@H](C)O` (H-CIISAMPTKSS[Orn(CH(NH2)2)]KAKKPAQ-OH): where the note is “protein: DDEF1 SH3 domain, PDB entry 2rqu”, the Kd is 23600 nM (active). Take `CC[C@H](C)[C@H](NC(=O)[C@H](Cc1ccccc1)NC(=O)[C@H](CCCCN)NC(=O)CN)C(=O)N1CCC[C@H]1C(=O)N[C@@H](CO)C(=O)N[C@@H](CCCNC(N)N)C(=O)N1CCC[C@H]1C(=O)N[C@@H](C)C(=O)N1CCC[C@H]1C(=O)N[C@@H](CCCCN)C(=O)N1CCC[C@H]1C(=O)N1CCC[C@H]1C(=O)N[C@@H](CO)C(=O)N[C@@H](CO)C(=O)N[C@@H](C)C(=O)O` (H-GKFIPS[Orn(CH(NH2)2)]PAPKPPSSA-OH): the equilibrium dissociation constant (Kd) (protein: NAP1-binding protein 2, PDB entry 2lcs) is 200 nM (active).

On to H-ELPLVKI-OH, for which the Kd (protein: Chaperone protein DnaK, PDB entry 4ezz) was 6400 nM (active). `CC[C@H](C)[C@H](NC(=O)[C@H](CO)NC(=O)[C@@H]1CCCN1C(=O)[C@H](C)N)C(=O)N[C@@H](CC(=O)O)C(=O)N[C@@H](CCCNC(N)N)C(=O)N[C@@H](CO)C(=O)N[C@H](C(=O)N[C@@H](CCCCN)C(=O)N1CCC[C@H]1C(=O)N[C@@H](C)C(=O)O)[C@@H](C)O` (HELM PEPTIDE1{A.P.S.I.D.[NC(N)NCCC[C@H](N[*:1])C(=O)[*:2]].S.T.K.P.A}$$$$V2.0): the Kd (protein: mouse Gads T cell adaptor C-terminal SH3 domain, PDB entry 1h3h) was 220 nM (active).

Regarding `CC(C)(CO[P+](O)(O)O[P+](O)(O)OC[C@H]1O[C@@H](n2cnc3c(N)ncnc32)[C@H](O)[C@@H]1O[P+](O)(O)O)[C@@H](O)C(=O)NCCC(=O)NCCSC(=O)CC[C@@H]1C(=O)CC[C@]2(C)C(=O)CC[C@@H]12`, the dissociation constant (Kd) (protein: HTH-type transcriptional repressor KstR2, PDB entry 4w97) is 80 nM (active).
